# From PubChem
# KB-V1 MDR tox: KB-V1 MDR subline cytotoxicity; KB-V1 MDR cells viability, CellTiter-Glo, 72 h; Potency, µM (titrated, usually from 46.1 µM), hits mostly cytotoxic; 400,000 compounds, 3.4% hits; AID 1347076; note: % is set by controls: 0 for no effect and ±100 for the full control effect; nearly all actives have a fitted effect of over 60% in size
#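 Following 72 h at 37 degrees C with compound, KB-V1 cell viability was read by CellTiter-Glo luminescence, medium being phenol-red-free DMEM plus 10% FBS; concentration-response parameters came from normalized, curve-fitted qHTS data.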
# HT1080NT lethal: kills 2HG-producing HT-1080-NT fibrosarcoma cells | HT-1080-NT fibrosarcoma viability, CellTiter-Glo ATP luminescence, 48 h | Potency, µM (highest dose often 46.1 µM), for the others: at the highest dose activity, negative = less viability, usual class: cytotoxic | 360,000 compounds, 1.6% hits;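 note: NT is the 2HG producing partner of a matched IDH1 knockdown line; 0% = DMSO-treated cells and -100% = media-only wells without cells; nearly all actives have a fitted effect of over 55% in size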
#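 HT-1080-NT fibrosarcoma cells (2HG-overproducing), 750 cells/well in RPMI with 5% FBS, dosed after 2 h and incubated 48 h at 37C. CellTiter-Glo luminescence normalized to DMSO and no-cell wells; concentration-response curves fitted and classed.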
# HT1080 IDH1KD tx: HT-1080 IDH1 knockdown cell toxicity (counter line); HT-1080 IDH1 knockdown viability, ATP luminescence, 48 h; Potency, µM (series often up to 46.1 µM), for the others: at the highest dose activity, negative = toxicity, most hits filed as cytotoxic; 360,000 compounds, 2% hits; AID 686971;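 note: 0% = DMSO wells and -100% = cell-free medium wells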
#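 IDH1KD HT-1080 cells, 750/well, RPMI + 5% FBS; compound pinned after 2 h settling; 48 h, 37 °C; CellTiter-Glo luminescence; % activity normalised to DMSO and no-cell wells; curves fitted, classed by r2 and efficacy.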
# KB-3-1 tox: KB-3-1 parental cell cytotoxicity; 400,000 compounds, 1.4% hits; KB-3-1 viability, CellTiter-Glo ATP luminescence, 72 h; Potency, µM (highest dose often 46.1 µM), hits mostly cytotoxic; note: % is set by controls: 0 for no effect and ±100 for the full control effect; nearly all actives have a fitted effect of over 60% in size
#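 Viability of parental KB-3-1 cells, measured by CellTiter-Glo luminescence, followed a 72 h incubation at 37 °C with pinned compounds in phenol-red-free DMEM containing 10% FBS.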
# MCF10A rereplic: DNA re-replication induction in MCF 10a cells. MCF 10A DNA re-replication, Hoechst nuclear intensity, 48 h. Potency, µM (highest dose often 46.1 µM), without a hit: at the highest dose activity, positive = re-replication, hits mostly activators. 350,000 compounds, 2.9% hits. AID 624296; note: % of control where 0% means no effect; nearly all actives have a fitted effect of over 50% in size
# SW480 rerep: inducers of DNA re-replication in SW480 colon cancer cells | Potency, µM (doses to about 46.1 µM), for inactives: at the top dose re-replication activation, hits mostly activators | AID 624297 | SW480 DNA re-replication, Hoechst DNA content imaging, 48 h | 340,000 compounds, 1.8% hits; note: % of control where 0% means no effect; nearly all actives have a fitted effect of over 55% in size
#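 DNA re-replication was detected as more nuclei of elevated Hoechst intensity after 48 hr exposure to compound (23 nL pinned per well of 250 cells).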
# Starred values were filed as active, the others as inactive; i = inactive; ? = inconclusive; . = no result given; [ ] = dose if it differs, or a comment. Hits are enriched below; roughly 8% of the tested compounds scored in any of these assays. Calls come from the whole dose curve; as a rule, active = well fitted curve in the direction sought with a large enough effect; inconclusive = small, poorly fitted or top-dose-only effect, or another doubt; inactive = no such curve, though single readings can be large; an effect the other way counts as inactive or inconclusive. Potency is the fitted concentration of half-maximal effect.
SMILES,KB-V1 MDR tox,HT1080NT lethal,HT1080 IDH1KD tx,KB-3-1 tox,MCF10A rereplic,SW480 rerep
CC1CN(C(=O)c2cccc(S(=O)(=O)N3CCN(c4ccc(F)cc4)CC3)c2)CC(C)O1 (configuration not stated),?,8.0%,1.2%,i,0.2%,-3.9%
O=C(N/N=C/c1cn(-c2cccs2)nc1-c1ccccc1)c1ccccc1O,?,?,20.6µM*,i,14.6µM*,?
COc1ccc(C2=Nn3c([n+](C)c4ccccc43)SC2)cc1,i,?,?,2.59µM*,?,6.4%
O=[N+]([O-])c1ccc2[nH]c3nc4ccccc4nc3c2c1,i,-13.9%,?,i,10.4%,8.7%
Oc1ccccc1C=NNc1nc2ccccc2s1,i,18.4µM*,8.2µM*,?,-7.7%,?
COCCN(C(=O)COC(=O)Cc1c[nH]c2ccccc12)c1c(N)n(Cc2ccccc2)c(=O)[nH]c1=O,i,-0.3%,2.1%,?,3.4%,-2.1%
COc1ccc(CNC(=O)C/C(C)=N/NC(=O)COc2ccc(C)cc2Br)cc1,?,16.4µM*,18.4µM*,5.8µM*,?,?
COc1cc(OC)cc(C(=O)NCc2ccc(-n3cccc3)cc2)c1,?,-18.9%,?,?,?,?
CCOC(=O)N1CCN(C(=O)CN(c2ccc(Cl)c(C(F)(F)F)c2)S(C)(=O)=O)CC1,23.1µM*,-1.8%,-0.8%,i,17.9%,-10.2%
CCc1n[nH]c(=S)n1/N=C/c1ccccn1,i,28.8%,8.5%,i,-5.8%,-0.1%
CCc1cc2ccc(C)cc2nc1SCC(=O)N1CCN(C(=O)c2ccco2)CC1,5.17µM*,-1.9%,-1.6%,i,?,?
COc1ccc(OC)c(-c2csc(NC(=O)COC(=O)c3ccc(NC(=O)CC#N)cc3)n2)c1,i,12.5%,8.1%,i,3.4%,-3.0%
COc1ccc(OC)c(-c2cc(C3CCN(c4ncccc4[N+](=O)[O-])CC3)[nH]n2)c1,?,?,?,?,17.6%,6.9%
CCn1c(C)c(/C=N/Nc2nc3ccccc3s2)c2ccccc21,i,3.55µM*,8.91µM*,i,10.7%,?
Cc1ccc(C)c2c(/C=C/c3ccc(N(C)C)cc3)ccnc12,i,.,.,?,.,.
COc1ccc([C@H]2CC(=O)C=C(c3ccnc4ccc(Cl)cc34)C2)cc1,i,18.4µM*,3.66µM*,?,?,?
CCCC(=O)c1ccc(OC(=O)c2c(-c3ccccc3Cl)noc2C)cc1,i,.,.,?,.,.
O=C(COc1ccccc1C(=O)Nc1ccccc1)Nc1ccccc1F,i,.,.,i,.,.
N#CCCn1cc(C(=O)Nc2ccc(C(=O)O)cc2)c(-c2ccc([N+](=O)[O-])cc2)n1,i,-2.7%,13.6%,i,0.7%,-10.8%
CCOc1ccc(Oc2ccccc2NC(=O)CN2C(=O)NC3(CCCC3)C2=O)cc1,?,10.9%,14.4%,i,2.9%,-1.3%
CCN(CC)C(C)C(=O)Nc1c2c(cc3c1CCC3)CCC2 (configuration not stated),9.2µM*,-0.2%,1.2%,i,7.1%,0.8%
COc1cc(-c2noc(C3CCCN(C(=O)c4c(F)cccc4F)C3)n2)cc(OC)c1OC (configuration not stated),i,1.5%,1.1%,i,23.6%,0.3%
c1cc(-c2cc3cc(N4CCOCC4)ccc3o2)cs1,i,22.1%,9.2%,i,-39.8%,-21.2%
O=C(Cn1nnc2ccccc21)OCc1ccccc1,i,5.1%,-1.2%,i,0.651µM*,-2.2%
CCN1C(=O)CC(c2ccccc2)N(C2CCCC2)c2nc(Nc3ccc(C(=O)NC4CCN(C)CC4)cc3OC)ncc21 (configuration not stated),?,?,23.1µM*,18.4µM*,?,11.7%
O=C(COc1ncnc2ccccc12)Nc1ccc(Cl)c(S(=O)(=O)N2CCOCC2)c1,i,1.9%,3.6%,i,-2.9%,2.1%
